Screens deposited in PubChem by National Center for Advancing Translational Sciences (NCATS).
ERG Ets-DNA blk – blocks human ERG Ets domain binding to DNA; P11308; fluorescence polarization, His-ERG Ets domain / labelled DNA; Potency, µM (highest dose often 76.9 µM), without a hit: at the top dose FP activity, negative = inhibition, hits mostly inhibitors; 370,000 compounds, 0.028% hits; active = well fitted inhibition curve with a large enough effect in the polarisation, with a control signal flat; inconclusive = small, poorly fitted or top-dose-only effect, or effect the other way, or a change in a side signal; inactive = no such curve, though single readings can be large or run the other way; the % refers to the polarisation;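 note: polarization taken with two DNA probes labelled with fluorescein and Texas red; % of control where 0% means no effect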
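His-tagged ERG Ets domain (1 uM in the protein solution; 300mM KCl, 50mM Tris-HCl, 1mM EDTA, 1mM DTT, pH 7.5) received compound, then a probe mix of 5 nM fluorescein-DNA and 100nM Texas-615-DNA. Fluorescence polarization was read for both dyes.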
Tb PFK inh-1 – T. brucei PFK enzyme inhibition. AID 485367. 330,000 compounds, 0.17% hits. Potency, µM (doses to about 57.5 µM), without a hit: top-dose activity, negative = inhibition, hits mostly inhibitors. T. brucei PFK, ADP-Glo luminescence. O15648;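 note: 0% = uninhibited 1x PFK enzyme wells and -100% = no-enzyme wells; nearly all actives have a fitted effect of over 60% in size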
Target sequence (O15648 whole entry, looked up): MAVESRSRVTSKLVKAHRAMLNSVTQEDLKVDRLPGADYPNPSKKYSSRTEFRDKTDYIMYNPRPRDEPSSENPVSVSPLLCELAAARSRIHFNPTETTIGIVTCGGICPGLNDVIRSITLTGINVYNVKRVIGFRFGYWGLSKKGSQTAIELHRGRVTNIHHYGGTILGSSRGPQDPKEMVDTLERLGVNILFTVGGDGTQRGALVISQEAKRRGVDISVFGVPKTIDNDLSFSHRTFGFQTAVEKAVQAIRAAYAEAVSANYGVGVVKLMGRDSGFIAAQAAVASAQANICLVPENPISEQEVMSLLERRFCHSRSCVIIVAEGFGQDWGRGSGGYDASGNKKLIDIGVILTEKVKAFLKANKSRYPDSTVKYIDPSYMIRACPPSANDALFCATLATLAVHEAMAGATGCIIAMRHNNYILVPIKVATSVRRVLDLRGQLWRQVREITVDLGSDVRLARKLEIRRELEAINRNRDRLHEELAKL
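Compounds were pin-transferred as a titration series up to 57 uM into substrate buffer (0.5 mM F6P, 0.1 mM ATP, pH 8.0), then 1.25 nM PFK was added and reactions ran 45 min before ADP-Glo detection.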
Pin1 inh – human Pin1 inhibition; Pin1 FP peptide displacement, HiFluor488, 10 min; Potency, µM (series often up to 115 µM), inactives show at the highest dose activity, negative = inhibition, actives largely listed as inhibitors; 390,000 compounds, 0.009% hits; active = well fitted inhibition curve with a large enough effect in the polarisation, with a control signal flat, not every such curve was filed as active; inconclusive = small, poorly fitted or top-dose-only effect, or effect the other way, or a change in a side signal; inactive = no such curve, though single readings can be large or run the other way; the % refers to the polarisation; note: % is set by controls: 0 for no effect and ±100 for the full control effect
Target sequence (Q13526 whole entry, looked up): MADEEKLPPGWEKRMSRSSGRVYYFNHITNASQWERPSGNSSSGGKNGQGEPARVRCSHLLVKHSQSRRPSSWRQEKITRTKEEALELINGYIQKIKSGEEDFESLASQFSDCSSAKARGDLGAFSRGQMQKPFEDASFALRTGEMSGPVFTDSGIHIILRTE
Chronic BCR inh – chronic active BCR signaling inhibition; Potency, µM (doses to about 46.1 µM), for inactives: top-dose activity change, negative = inhibition, usual class: inhibitors; 340,000 compounds, 0.05% hits; ABC-DLBCL IkBa-CBG/CBR reporter, luminescence ratio, 4 h; active = well fitted inhibition curve with a large enough effect in the signal ratio, with a control signal flat, not every such curve was filed as active; inconclusive = small, poorly fitted or top-dose-only effect, or effect the other way, or a change in a side signal; the % refers to the signal ratio;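 note: plate controls were basal doxycycline-induced cells for no effect and cells given 10 µM MG132 for full effect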
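TMD8 human ABC-DLBCL cells with doxycycline-inducible IκBα–green luciferase fusion and unfused red luciferase, in 0.5% FBS medium; compounds up to 46 uM, 4 h at 37C. Green/red luminescence ratio, filter-overlap corrected, fitted to concentration-response curves.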
Tb PGK inh – T. brucei PGK inhibition. P07378. Potency, µM (doses to about 57.5 µM), inactives show at the top dose activity change, negative = inhibition, hits mostly inhibitors. AID 602233. 380,000 compounds, 0.043% hits. PGK/GAPDH coupled, Kinase-Glo luminescence, 60 min; note: % is set by controls: 0 for no effect and ±100 for the full control effect; nearly all actives have a fitted effect of over 60% in size
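Luminescent ATP detection (Kinase-Glo Plus) follows a 60-minute room-temperature incubation, with wells lacking PGK as controls. Buffer: 100 mM TEA (pH 7.6), 5 mM MgCl2, 0.01% Tween-20. Coupling enzyme GAPDH (100 nM final) supplies unstable 1,3-BPG in-well.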
TbPFK ATP – orthogonal confirmation of T. brucei phosphofructokinase inhibitors; Potency, µM (top dose mostly 57.5 µM), for inactives: at the highest dose inhibition; 1,100 compounds, 47% hits; shares compounds with Tb PFK inh-1; Tb PFK enzyme, ATP depletion, Kinase-Glo Plus luminescence; calls by dose curve; note: nearly all actives have a fitted effect of over 60% in size
Tb PFK inh-2 – validation of T. brucei phosphofructokinase inhibitors; purified T. brucei PFK, ADP-Glo luminescence, 45 min; AID 504637; shares compounds with Tb PFK inh-1; Potency, µM (series often up to 57.5 µM), without a hit: at the top dose activity change, negative = inhibition, most hits filed as inhibitors; 1,100 compounds, 41% hits;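 note: plate controls were full PFK enzyme control for no effect and no enzyme control for full effect; nearly all actives have a fitted effect of over 60% in size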
Numbers without * were called inactive; i = inactive; ? = inconclusive; . = no result shown; [ ] = another dose, or the depositor's remark. Hits are enriched below; roughly 0.25% of the tested compounds scored in any of these assays. Unless noted, calls come from the whole dose curve; as a rule, active = well fitted curve in the direction sought with a large enough effect; inconclusive = small, poorly fitted or top-dose-only effect, or another doubt; inactive = no such curve, though single readings can be large; an effect the other way counts as inactive or inconclusive. Potency is the fitted concentration of half-maximal effect.

SMILES | ERG Ets-DNA blk | Tb PFK inh-1 | Pin1 inh | Chronic BCR inh | Tb PGK inh | TbPFK ATP | Tb PFK inh-2
Cc1ccc(-c2csc(NC(=O)C3CC(=O)N(c4ccc5c(c4)OCCO5)C3)n2)o1 (stereo unspecified) | . | . | 1.2% | . | . | . | .
CCc1nn2c(N)c(/C=C3\C=Nc4ccccc43)c(=O)nc2s1 | 4.8% | ? | 142.5% | ? | -11.3% | -26.0% | ?
Cc1c(P(=S)(c2ccccc2)c2ccccc2)c2ccccc2n1CCc1ccccc1 | . | . | -3.0% | . | . | . | .
O=C(Nc1ccc2c(c1)C(=O)NC2=O)c1cccc(Cl)c1 | -1.4% | -29.1% | 2.7% | -9.1% | -10.2% | . | .
CCC1CCc2sc(C(=O)OCC(=O)N(CCOC)c3c(N)n(Cc4ccccc4)c(=O)[nH]c3=O)cc2C1 (stereo unspecified) | 5.9% | -0.2% | 11.9% | -8.0% | 4.3% | . | .
CCOC(=O)c1c(/N=C/C2=C(O)CCCC2=O)sc(C)c1C | 11.5% | -0.2% | -4.4% | -3.0% | -1.4% | . | .
COc1ccc(C(=O)CSC#N)cc1OC | -1.3% | ? | -5.1% | ? | -2.5% | 4.78µM* | 12µM*
CC(C)(C)c1ccccc1Nc1nc(C#N)nc(NC2CCCC2)n1 | . | . | 6.9% | . | . | . | .
COC(=O)/C(C#N)=C(/Nc1ccc(F)c(Cl)c1)C(F)(F)F | -7.4% | 26.9µM* | -5.1% | ? | -4.4% | 12µM* | 26.9µM*
COc1ccccc1CC(=O)Nc1ccc2c(c1)C(=O)NC2=O | 3.2% | ? | 29.0% | ? | i | ? | ?
Cc1ccc(C(=O)NNC(=O)CNc2cccc(Cl)c2)cc1 | -8.5% | 19µM* | -0.7% | -0.3% | -10.1% | 12µM* | 23.9µM*
Clc1ccc(Cn2c3c(c4ccccc42)CCc2cc4ccccc4nc2-3)cc1 | . | . | 1.6% | . | . | . | .
O=C(OCN1C(=O)c2ccccc2C1=O)C1CCCCC1 | -0.5% | -5.3% | 7.4% | 1.1% | -0.1% | . | .
NC(=O)C1CCN(c2nc(-c3cccc(C(F)(F)F)c3)cs2)CC1 | . | . | -3.2% | . | . | . | .
COc1ccc(C(=O)COC(=O)c2ccc(OC)c(OC)c2)cc1OC | -1.0% | -2.4% | ? | -0.8% | -4.3% | . | .
CCOc1ccc(C(c2c(C)[nH][nH]c2=O)c2c(C)[nH][nH]c2=O)cc1OC | -0.1% | ? | 2.9% | ? | 1.3% | ? | -29.3%
CCOC(=O)Nc1nnc(Cc2ccc(Cl)c(Cl)c2)s1 | 5.8% | ? | 0.3% | -2.6% | 5.1% | . | .
CN1CCN(S(=O)(=O)c2ccc(NC(=O)Cc3ccc([N+](=O)[O-])cc3)cc2)CC1 | 2.1% | 16.9µM* | -0.1% | 5.8% | i | 6.01µM* | 12µM*
O=C(N1Cc2ccc(Nc3nn4c(=O)c5ccccc5nc4s3)cc2C1)C(F)(F)F | . | . | 7.0% | . | . | . | .
Cc1ccc(S(=O)(=O)N(C)CCN(C)c2nc(-c3cccs3)nc3ccccc23)cc1 | . | . | 3.3% | . | . | . | .
Cc1ccc(C(=O)CNc2cccc(Cl)c2)cc1 | -9.2% | -15.1% | -3.8% | ? | -0.3% | . | .
Cc1ccn(CCC(=O)O)n1 | 8.3% | -1.6% | 0.1% | 0.9% | -6.7% | . | .
Cc1ccc(N=C2NC(=O)CS2)c(C)c1 | -0.6% | -7.8% | 1.1% | ? | i | . | .
COCCn1cnc2c1-c1ccc(OC)c(c1)OC/C=C\COc1cccc-2c1 | . | . | -1.9% | . | . | . | .
CCn1c(C(=O)N2CCC(C(=O)N3CCN(c4cc(C)ccc4C)CC3)CC2)cc2sccc21 | -3.0% | . | -0.7% | . | -3.0% | . | .
SMILES | ERG Ets-DNA blk | Tb PFK inh-1 | Pin1 inh | Chronic BCR inh | Tb PGK inh | TbPFK ATP | Tb PFK inh-2
COc1ccc(CN(Cc2ccccc2)C(=O)c2ccccc2O)cc1COc1ccc(NC(C)=O)cc1 | . | . | 17.2% | . | . | . | .
COc1ccc(C2Nc3ccccc3C(=O)N2Cc2ccccn2)cc1COc1ccc(NC(C)=O)cc1 (stereo unspecified) | . | . | 0.6% | . | . | . | .
COc1cc2cc3c(N)c(C(=O)Nc4sc(C)c(C)c4C#N)sc3nc2cc1OC | -1.8% | ? | ? | 19.7% | . | -0.1% | 15.7%
Cc1cc(C)c(C(=O)Nc2ccc(Br)c(C(F)(F)F)c2)c(C)c1 | . | -5.7% | -0.4% | ? | i | . | .
O=C(O)CCNC(=O)c1ccc(NC(=O)Cc2ccc(Cl)cc2)cc1 | 5.2% | ? | -5.2% | -16.7% | -7.7% | ? | ?
Cc1cccc(C)c1NCc1n[nH]c(=S)n1-c1ccccc1 | 2.9% | ? | -4.4% | ? | 3.9% | 3.01µM* | 7.57µM*
O=C(CSc1nc2ccccc2s1)Nc1ccc(Cl)c(C(=O)O)c1 | 11.8%[15.4 µM] | ? | -7.1% | ? | -0.9% | -25.4% | 19.1%
O=C(/C=C/c1ccc(S(=O)(=O)NCc2ccco2)cc1)NCc1cccc(Cl)c1 | 4.5% | 26.9µM* | 12.9% | -3.9% | i | 21.3µM* | 26.9µM*
Cc1c(Br)c([N+](=O)[O-])nn1CC(=O)Nc1ccc2nc3n(c(=O)c2c1)CCCC3 | -8.9% | ? | -5.5% | ? | -8.5% | 23.9µM* | ?
NS(=O)(=O)c1ccc(NC(=S)N2CCN(c3cccc(Cl)c3)CC2)cc1 | -0.7% | ? | 0.4% | 7.4% | -9.3% | 10.7µM* | 15.1µM*
CC(=O)OCC(NC(=O)C(CCCCNC(=O)OCc1ccccc1)NC(=O)OC(C)(C)C)C1OC(n2ccc(=O)[nH]c2=O)C(OC(C)=O)C1OC(C)=O (stereo unspecified) | . | . | 1.5% | . | . | . | .
N#Cc1ccc(CNc2cnccn2)cc1 | -3.1% | -16.0% | -0.7% | 4.5% | i | . | .
COc1ccc(C(=O)O)cc1S(=O)(=O)Nc1cccc(C(F)(F)F)c1 | -7.9% | 0.6% | -9.0% | ? | -6.7% | . | .
Nc1ccc(O)c2c1C(=O)c1ccccc1C2=O | -24.3% | ? | . | 11.4% | ? | 10.8% | -23.8%
O=C(O[C@@H]1OC2COC(=O)c3cc(O)c(O)c(O)c3-c3c(cc(O)c(O)c3O)C(=O)O[C@@H]([C@H]1O)[C@@H]2O)c1cc(O)c(O)c(O)c1 | 1.2% | 2.13µM* | ? | 14.5% | -82.1% | 0.0675µM* | 0.0849µM*
COc1cccc(OCCc2c(C)n[nH]c2C)c1 | 4.5% | 26.9µM* | 8.9% | -8.5% | -2.1% | ? | ?
O=C(O)CC(C(=O)O)N1C(=O)/C(=C/C=C/c2ccco2)SC1=S (stereo unspecified) | 40.2% | 8.49µM* | ? | -0.8% | 4.47µM* | 2.13µM* | 6.01µM*
Cc1c(Br)c([N+](=O)[O-])nn1CC(=O)Nc1ccc(Cc2ccncc2)cc1 | -1.7% | 13.5µM* | -14.2% | ? | -6.3% | 13.5µM* | 21.3µM*
O=C(CSc1nc2ccccc2s1)NNC(=O)Nc1ccc(Cl)c(Cl)c1 | -13.5% | -9.3% | 8.2% | ? | 8.6% | . | .
